The test in a line: modulators of mitochondrial supercomplex assembly, cell-based, luminescence, Hoechst nuclei count (AID 1645838).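 On all read-outs here: control cybrid cells.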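 On z-score: higher means more mitochondrial supercomplex formation.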 The conditions noted are these: Cells, luminescence/Hoechst cell count ratio, supercomplex reporter; for z-score: stronger effect = higher value; for cell count: measured here: cell number, Hoechst nuclei count.
The mark [1] stands for this setting: library stock concentration (final well concentration not given) 46 uM.
[2] abbreviates: library stock concentration (final well concentration not given) 278 uM.
The mark [3] stands for this setting: library stock concentration (final well concentration not given) 1.67 mM.
[4] abbreviates: library stock concentration (final well concentration not given) 10 mM.
Where [5] appears, read: library stock concentration (final well concentration not given) 80 uM.
[6] abbreviates: library stock concentration (final well concentration not given) 400 uM.
[7] abbreviates: library stock concentration (final well concentration not given) 2 mM.

Molecules are shown by their SMILES. Values joined by “and” are separate entries in the source; they are usually repeats but may differ in a detail not shown here. Identical values can stand only once. Hit rate of the full screen: of about 2,000 compounds, about 100 (5%) were called active. No stated cut-off is given here; in the data, active means z-score above about 2; inactive means the rest. The full list was thinned out, with actives kept by preference. A structure can be active in one record and inactive in another.

Turning to `CCCCC[C@@](C)(O)/C=C/[C@H]1C(=O)C[C@H](O)[C@@H]1C/C=C\CCCC(=O)O`, the z-score was -0.768 (inactive) and the cell count was 5670.
On to `O=c1ncccn1C1OC(CO)C(O)C1O` (stereo not given), for which the z-score is, setting by setting: under setting [1], -0.336 (inactive); under setting [2], -0.313 (inactive); under setting [3], -0.302 (inactive); under setting [4], 0.386 (inactive). In addition, the cell count reads like this: under setting [1], 5670; under setting [2], 5220; under setting [3], 4780; under setting [4], 3500.
Consider `c1cc2c(cc1C1CCCCC1)c1c3n2CCNC3CCC1` (stereo not given), for which the z-score under setting [1] was -0.207 (inactive), the z-score under setting [2] was -0.279 (inactive), the z-score under setting [3] is 0.239 (inactive) and the z-score under setting [4] is 3.28 (active). Besides, the cell count under setting [1] came out at 6430, the cell count under setting [2] was determined as 6250, the cell count under setting [3] was 6160 and the cell count under setting [4] stood at 4320.
`CCCCCCCC/C=C\CCCCCCCC(=O)NCCS(=O)(=O)O`: the z-score was -0.251 (inactive) and the cell count came to 5290.
As to `CCCCCCCCCCCCC/C=C/[C@H](O)[C@@H](CO)NC(=O)CCCCCCCCCCCCCCCCCCCCCCC`, the z-score was 0.79 (inactive) and the cell count came to 5520.
On to `O=C(O)CCC/C=C\CC1C2CCC(O2)C1CNNC(=O)Nc1ccccc1` (stereo not given), for which the z-score is -0.631 (inactive) and the cell count came to 5630.
As to `Cc1ccc(NC(=O)c2cccc(C(C)(C)C#N)c2)cc1Nc1ccc2ncn(C)c(=O)c2c1`, the outcome (library stock 10 mM) is “inactive; censored for cell count”. Besides, the z-score by setting is: under setting [1], -0.155 (inactive); under setting [5], 1.5 (inactive); under setting [2], 0.171 (inactive); under setting [6], 1.71 (inactive); under setting [3], 0.888 (inactive); under setting [7], 2.43 (active). Besides, the z-score under setting [4] is 3.11 (active). Besides, the cell count runs as follows: under setting [1], 6500; under setting [5], 3700; under setting [2], 6060; under setting [6], 3410; under setting [3], 4330; under setting [7], 2280. In addition, under setting [4], the cell count is 1960.
As to `Cc1ccc(C(=O)Nc2cccc(C(F)(F)F)c2)cc1Nc1nc(-c2cccnc2)nc2c1cnn2C`, under “library stock 10 mM”, the outcome was “inactive; censored for cell count”. The z-score is, setting by setting: under setting [5], -0.121 (inactive); under setting [6], 0.0935 (inactive); under setting [7], 1.5 (inactive). Besides, the cell count came to 5540 under setting [5], 5440 under setting [6] and 3810 under setting [7].
For the compound `Cc1ccc(C(=O)Nc2cccc(C(F)(F)F)c2)cc1Nc1cncc(C(N)=O)c1`, the z-score is, setting by setting: under setting [5], -0.656 (inactive); under setting [6], -0.351 (inactive); under setting [7], -0.861 (inactive); under setting [4], -0.825 (inactive). Moreover, the cell count turned out to be 4950 under setting [5], 4630 under setting [6], 5070 under setting [7] and 4410 under setting [4].
As for `CCCCC(C)(C)[C@H](O)/C=C/[C@@H]1[C@@H](C/C=C\CCCC(=O)O)[C@@H](O)C[C@H]1O`, the z-score was -0.23 (inactive) and the cell count was 5200.
On the same counts, the results for `CCCCC/C=C\C=C\C(O)CCCCCCCC(=O)OC[C@@H](COC(=O)CCCCCCC/C=C\C=C\C(O)CCCCC)OC(=O)CCCCCCC/C=C\C=C\C(O)CCCCC` (stereo not given in full) are -0.295 (inactive) and 5700.
Take `CC(=O)c1ccc2c(c1)c1cc(C(C)=O)ccc1n2CCNC(C)C`: the outcome was “inactive; censored for cell count” (library stock 2 mM) and “inactive; censored for cell count” (library stock 10 mM). Moreover, the z-score under setting [5] was 0.38 (inactive) and the z-score under setting [6] is 4.83 (active). Further, the cell count is, setting by setting: under setting [5], 5240; under setting [6], 2850.
Take `CCCCCC(=O)CC[C@@H]1[C@@H](C/C=C\CCCC(=O)O)[C@@H](O)C[C@H]1O`: the z-score was 0.125 (inactive) and the cell count worked out at 5560.
Taken in the same sequence, the figures for `CCCCCCCCCCCCCCCCCCOC[C@H](COP(=O)([O-])OCC[N+](C)(C)C)OC(C)=O` were -1.9 (inactive) and 5980.
Take `CCN(CC)Cc1ccc(C(=O)N(CCc2ccccc2OC)C2CCNC2)cc1` (stereo not given): the z-score was 0.157 (inactive) under setting [5], 0.267 (inactive) under setting [6], 0.915 (inactive) under setting [7] and 3.1 (active) under setting [4]. Also, the cell count runs as follows: under setting [5], 5850; under setting [6], 5490; under setting [7], 4680; under setting [4], 3340.
Take `C[C@@H]1C[C@H]2O[C@@H]2/C=C\C=C\C(=O)Cc2c(Cl)c(O)cc(O)c2C(=O)O1`: the outcome is “inactive; censored for cell count”.
Turning to `CCOc1cc(CC(=O)NC(CC(C)C)c2ccccc2N2CCCCC2)ccc1C(=O)O` (stereo not given), the z-score under setting [1] was -0.125 (inactive), the z-score under setting [2] is -0.238 (inactive), the z-score under setting [3] was -0.332 (inactive) and the z-score under setting [4] was -0.204 (inactive). The cell count runs as follows: under setting [1], 4820; under setting [2], 5070; under setting [3], 5220; under setting [4], 4740.
With `O=C(O)C1CCC(c2cc3cccnc3c(-c3cccc(F)c3)n2)CC1` (stereo not given), the z-score was 0.62 (inactive) under setting [1], 1.24 (inactive) under setting [2], 1.5 (inactive) under setting [3] and 1.76 (inactive) under setting [4]. Also, the cell count under setting [1] was determined as 6220, the cell count under setting [2] stood at 6290, the cell count under setting [3] was 5980 and the cell count under setting [4] was found to be 6420.
On to `COc1cccc2cc(-c3nc(C4CCC(C(=O)O)CC4)n4ncnc(N)c34)[nH]c12` (stereo not given), for which the outcome (library stock 10 mM) is “inactive; censored for cell count”. Further, the z-score by setting is: under setting [5], -0.563 (inactive) and 0.107 (inactive); under setting [6], -0.188 (inactive) and 0.529 (inactive); under setting [7], 1.25 (inactive) and 2.27 (active). The cell count was 4660 and 5660 under setting [5]; 3600 and 4570 under setting [6]; 2190 and 2510 under setting [7].
As for `COc1ccc(/C=C/c2cc(O)cc(O)c2)cc1O`, the outcome is “inactive; censored for cell count”.
As to `CN(c1ccccc1CNc1nc(Nc2ccc3c(c2)CC(=O)N3)ncc1C(F)(F)F)S(C)(=O)=O`, the outcome is, setting by setting: (library stock 2 mM) “inactive; censored for cell count”; (library stock 10 mM) “inactive; censored for cell count”. Besides, the z-score is 0.0927 (inactive) under setting [5] and 0.505 (inactive) under setting [6]. The cell count under setting [5] is 4980 and the cell count under setting [6] was 4440.
With `Cc1cnc(Nc2ccc(OCCN3CCCC3)cc2)nc1Nc1cccc(S(=O)(=O)NC(C)(C)C)c1`, the outcome (library stock 10 mM) is “inactive; censored for cell count”. Also, the z-score was -0.00359 (inactive) under setting [1], -0.105 (inactive) under setting [2] and 5.46 (active) under setting [3]. In addition, the cell count under setting [1] was found to be 4980, the cell count under setting [2] was 5010 and the cell count under setting [3] turned out to be 2610.
Regarding `C=CCn1c(=O)c2cnc(Nc3ccc(N4CCN(C)CC4)cc3)nc2n1-c1cccc(C(C)(C)O)n1`, the outcome by setting is: (library stock 1.67 mM) “inactive; censored for cell count”; (library stock 10 mM) “inactive; censored for cell count”. Also, the z-score under setting [1] was -0.147 (inactive) and the z-score under setting [2] is -0.118 (inactive). The cell count under setting [1] is 4940 and the cell count under setting [2] was 4830.

Values taken from PubChem BioAssay AID1645838 (ICCB-Longwood Screening Facility, Harvard Medical School, 2021).
